Reference: PubChem BioAssay AID652105 (National Center for Advancing Translational Sciences (NCATS), 2013)
Screen size: about 330,000 compounds; about 4,100 (1.2%) were called active. Inconclusive results (about 2%) are left out. The entries come from a sample that favours actives as a whole. Values without a mark were called inactive. Rule for the calls: active = max response of -50% or lower; inconclusive = between -30% and -50%; inactive = -30% or higher.
% is set by controls: 0 for no effect and ±100 for the full control effect.
Note: value at the top dose of about 77 µM.

What follows are molecules tested against Phosphatidylinositol 5-phosphate 4-kinase type-2 alpha (Homo sapiens) (UniProt P48426) (assay: qHTS for Inhibitors of phosphatidylinositol 5-phosphate 4-kinase (PI5P4K)). Conditions: PI5P4Kalpha enzyme, ADP-Glo luminescence, 60 min; stronger effect = lower value.
Phosphatidylinositol 5-phosphate 4-kinase type-2 alpha (Homo sapiens), sequence (P48426 whole entry, looked up): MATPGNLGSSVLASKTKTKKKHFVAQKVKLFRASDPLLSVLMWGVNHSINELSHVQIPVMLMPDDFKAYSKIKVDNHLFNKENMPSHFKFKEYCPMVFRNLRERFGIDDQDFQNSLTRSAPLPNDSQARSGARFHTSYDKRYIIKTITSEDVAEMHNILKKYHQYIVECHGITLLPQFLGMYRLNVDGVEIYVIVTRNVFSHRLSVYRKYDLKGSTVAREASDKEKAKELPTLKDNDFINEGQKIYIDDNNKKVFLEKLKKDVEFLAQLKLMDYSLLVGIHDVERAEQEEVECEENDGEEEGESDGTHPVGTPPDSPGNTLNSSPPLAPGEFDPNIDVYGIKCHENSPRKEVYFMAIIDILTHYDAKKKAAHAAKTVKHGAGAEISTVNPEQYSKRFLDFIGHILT
Summary of the method: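 Quantitative HTS of the MLSMR library against PI5P4Kalpha with substrate. ATP added last at 5 microM final; room temperature, 60 minutes. Remaining ATP depleted, ADP converted and read as luminescence.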
For `O=C1NN(c2ccccc2)C(=O)/C1=C/c1ccc(-c2cccc(C(=O)O)c2)o1`, the max response was -59.1% (active).
For `CCOc1ccc(CCNC(=O)COC(=O)c2ccc(C)c(S(=O)(=O)N3CCOCC3)c2)cc1OCC`, the max response was -2.07%.
`Cc1ccc(NC(=O)CC2S/C(=N/N=C3\CCCc4ccccc43)NC2=O)cc1` (centres undefined) was tested, and the max response was 27.6%.
For `CC(C)c1cc(Cn2c3ccccc3c(=O)n2C(C)Cn2cc(C3CC3)nn2)on1` (centres undefined), the max response was -4.48%.
Work on `O=C(NC(=S)Nc1ccc(S(=O)(=O)N2CCOCC2)cc1)c1ccccc1[N+](=O)[O-]` yielded a max response of -13.4%.
With `CCCNC(=O)c1cc(C2CCCCN2C(=O)OC)on1` (centres undefined) the max response was -2.43%.
`C[C@H]1CN(c2ccc(Br)cc2)C(=O)[C@@H]1CC(=O)Nc1ccc(Br)cc1` was tested, and the max response was -1.71%.
For `C=CS(=O)c1sc(Cl)c(N2CCOCC2)c1[N+](=O)[O-]` (centres undefined), the max response was -71.5% (active).
For `CC1(C)Cc2c(C#N)c(SCc3nc4ccccc4[nH]3)nc(N3CCOCC3)c2CO1`, the max response was 2.17%.
`O=C(CCc1ccccc1)Nc1nn[nH]n1` gave a max response of -6.47%.
For `CCn1cc(/C=C2/SC(=S)NC2=O)c(C)n1`, the max response was -66.5% (active).
In the case of `CC(C)NC(=O)N1Cc2cc(C(=O)NCC(F)(F)F)nc(-c3cccc(-c4cc5ccccc5o4)c3)c2[C@@H]1CCO`, the max response is reported as 10.9%.
`O=C(COC(=O)c1cccs1)NCc1cccs1` was tested, and the max response was -2.68%.
Work on `CC1(C(=O)NCc2cccc3ccccc23)CCN1Cc1ccc(-c2ccccc2)o1` (centres undefined) yielded a max response of 25.6%.
For `CCOC(=O)C1=CC[C@@H](c2ccccc2)N(S(=O)(=O)c2ccc(C)cc2)[C@H]1c1cccc(OC)c1`, the max response was 4.01%.
`CCOC(=O)c1ccc(Nc2cc3ccccc3c(=O)[nH]2)cc1` showed a max response of 3.2%.
`CCCCCCCCN1C(=O)[C@H](CC(=O)NCC23CC4CC(CC(C4)C2)C3)C[C@@]2(C(=O)OC)CCCCC=C12` was tested, and the max response was 8.08%.
In the case of `C=CCC[C@H](CCCCC)OC(=O)/C=C/[C@H](O)[C@@H](O)C[C@@H](O)CC=C`, the max response is reported as 17.1%.
`COc1ccc(-c2cc(NC(C)=O)c3ncc(-c4cc(OC)c(OC)c(OC)c4)n3c2)cn1` gave a max response of -8.79%.
In the case of `Nc1ccccc1SC(C[N+](=O)[O-])c1ccccc1` (centres undefined), the max response is reported as -75.7% (active).
For `O=C1CC(c2ccccc2)=NN1c1ccc([N+](=O)[O-])cc1`, the max response was -52.7% (active).
Molecule `O=C(NCc1cccc(C(F)(F)F)c1)c1ccc2sc(COCCO)nc2c1` has a max response of -7.68%.
In the case of `CCSc1nc(O)c(C(c2cccc(OC)c2)c2c(O)nc(SCC)[nH]c2=O)c(=O)[nH]1`, the max response is reported as -58.8% (active).
With `Cc1ccc(NC(=O)Cn2c(C)csc2=O)cc1` the max response was 6.3%.
In the case of `Cc1ccc(S(=O)(=O)N2[C@@H](Cc3ccccc3)CO[C@H]2CC(=O)OCc2ccccc2)cc1`, the max response is reported as 4.77%.
Work on `CCCc1c(-c2ccccc2F)ncn1Cc1ccccc1OC` yielded a max response of 4%.
`OC(c1ccccc1)(c1ccccc1)C1CCN(CCCOc2ccccc2)CC1` showed a max response of -3.47%.
In the case of `COc1cccc(/C=N/Nc2ccc(S(=O)(=O)Nc3ccccc3C(=O)O)cc2[N+](=O)[O-])c1O`, the max response is reported as -74.4% (active).
With `CC1(C(=O)NCc2ccc3c(c2)OCO3)CCN1C(=O)Cc1cccc2ccccc12` (centres undefined) the max response was 1.27%.
In the case of `COC1=C/C(=C/c2c(N)n3nc(CC(=O)N4CCOCC4)sc3nc2=O)C=CC1=O`, the max response is reported as -79.3% (active).
`CCS(=O)(=O)C1=NSC2=NC(=O)/C(=C\c3cc(C)n(-c4cccc(OC)c4)c3C)C(=N)N21` was tested, and the max response was -20.4%.
With `Cn1c(SCC(=O)NC2CCCCC2)nnc1-c1cc2ccccc2o1` the max response was 1.01%.
With `O=C1NC(O)CCN1C1CC(O)C(CO)O1` (centres undefined) the max response was -0.0784%.
`COc1ccc(C2=NN(c3nc4ccccc4s3)C(=O)C2)cc1` was tested, and the max response was -57.5% (active).
`O=c1oc(/C=C/c2ccccc2)nc2ccccc12` was tested, and the max response was 8.43%.
Molecule `CCc1c(N=O)c(-c2ccccc2)n(O)[n+]1[O-]` has a max response of -5.54%.
`Cc1ccc(CNC(=O)c2cccc3c2C(=O)c2ccc(N4CCC(C)CC4)cc2S3(=O)=O)cc1` was tested, and the max response was -1.75%.
Molecule `CCOc1ccc2[nH]c(C(=O)N/N=C/c3cccc(OC)c3OC)cc2c1` has a max response of 8.06%.
`Cc1cc(NC(=O)CN2CCCC(C)C2)n(-c2nc3ccccc3s2)n1` (centres undefined) was tested, and the max response was 14.1%.
`N#Cc1c(-c2cccs2)nc(SCC(=O)c2ccc(Br)cc2)[nH]c1=O` was tested, and the max response was -61.8% (active).
`CCc1cccc(CC)c1N1C(=O)CC(Sc2ccccc2N)C1=O` (centres undefined) was tested, and the max response was 0.428%.
For `CCCCn1nnnc1C(c1ccccc1)N1CCN(c2ccccc2OC)CC1` (centres undefined), the max response was 1.03%.
`O=C(NCc1cccnc1)c1cc(C2CCCCN2C(=O)CCc2ccccc2)on1` (centres undefined) showed a max response of -8.66%.
With `COc1ccc(S(=O)(=O)N(C)CC(=O)N2CCCC2)cc1Cl` the max response was -1.95%.
`N#C/C(=C(/O)COC(=O)COc1ccc(Cl)cc1)c1nc2ccccc2[nH]1` showed a max response of -17%.
Molecule `CCCCCCN1CCN(C2CN(Cc3cn(CCCCCC)nn3)S(=O)(=O)C2)CC1` (centres undefined) has a max response of -1.03%.
With `COCOc1cccc(CN2CCC(C)(Oc3ccc(SC)cc3)C2)c1` (centres undefined) the max response was 9.73%.
With `COc1cccc(/C=N\NC(=O)C2=NNC(=O)C2C)c1O` (centres undefined) the max response was -72.8% (active).
Molecule `CCOC(=O)[C@]12CCCC=C1N(Cc1ccc3c(c1)OCO3)C(=O)[C@H](CC(=O)NCc1cccs1)C2` has a max response of 3.13%.
In the case of `CC(C)Nc1nnc(SCC(=O)c2c[nH]c3ccccc23)s1`, the max response is reported as -3.57%.
With `C#CCOc1ccc(/C=C2/C(=O)NN(c3ccccc3)C2=O)cc1OC` the max response was -22.1%.
With `O=C(N/N=C/c1ccc([N+](=O)[O-])cc1)c1c[nH]c2ccccc12` the max response was 1.35%.
`CC(CNC(=O)Cn1cnc2c(OCc3ccccc3)ncnc21)c1ccccc1` (centres undefined) showed a max response of 2.34%.
For `C=C1C(=O)[C@]23C[C@H]1CCC2[C@@]1(C)C(C[C@@H]3O)[C@](C)(C(=O)O)CC[C@@H]1O` (some centres undefined), the max response was 3.48%.
